The supplement of paper PMC12645437, “Orthogonal IMiD-Degron Pairs Induce Selective Protein Degradation in Cells” (ACS Chemical Biology, 2025)
In all, about 8,300 sequences were measured (“log2 fold change of degron read counts, EGFP-low vs EGFP+ sorted cells (limma voom), compound-induced degradation”: median about -1.1, highest 2% from about 3.2 on). For the sample, the highest values were picked, then their nearest neighbours and some sequences at random.

Molecular target: T1, CRBN, Q96SW2
T1 chain: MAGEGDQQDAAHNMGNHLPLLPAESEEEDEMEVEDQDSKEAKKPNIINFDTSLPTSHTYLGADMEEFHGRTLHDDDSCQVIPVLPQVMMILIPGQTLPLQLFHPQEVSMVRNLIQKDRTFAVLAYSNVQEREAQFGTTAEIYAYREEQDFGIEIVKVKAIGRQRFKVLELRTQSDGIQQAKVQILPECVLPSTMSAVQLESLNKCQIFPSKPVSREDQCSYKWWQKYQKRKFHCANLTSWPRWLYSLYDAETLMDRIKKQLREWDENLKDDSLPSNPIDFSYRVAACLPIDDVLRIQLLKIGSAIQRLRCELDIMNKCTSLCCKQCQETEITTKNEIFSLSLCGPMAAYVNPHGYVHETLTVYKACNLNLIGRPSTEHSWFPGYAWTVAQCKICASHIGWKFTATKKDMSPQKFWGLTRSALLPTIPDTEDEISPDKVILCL
Assay: log2 fold change of degron read counts, EGFP-low vs EGFP+ sorted cells (limma voom), compound-induced degradation; higher = more compound-induced degradation of the degron-EGFP fusion; degrons are variants of IKZF1/3 zinc finger 2; compound dose not given here
Details: Jurkat, 18 h

[1] = compound: compound 19 (5-tert-butyl-thalidomide)
[2] = compound: compound 22 (5-morpholino-thalidomide)
[3] = compound: compound 33 (diphenyl IMiD analogue)
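Further: pooled lentiviral library of zinc finger degron-EGFP fusions in mCherry-positive Jurkat cells, FACS-sorted after compound exposure, with degron abundance counted by next-generation sequencing.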

B1: 46L_47K_49E_50I_52G_53F_54T_55C_67L_, Q9UKT9 (peptide)
chain: LKCEICGFTCTQKGNLLRHIKL
log2 fold change of degron read counts [1]: -1
log2 fold change of degron read counts [2]: -2.29
log2 fold change of degron read counts [3]: -1.73
log2 fold change of degron read counts (compound: thalidomide): 0.124

B2: 46L_47M_49E_50I_52G_53F_54T_55C_67L_, Q9UKT9 (peptide)
chain: LMCEICGFTCTQKGNLLRHIKL
log2 fold change of degron read counts [1]: 0.136
log2 fold change of degron read counts [2]: 1.5
log2 fold change of degron read counts [3]: 3.07
log2 fold change of degron read counts (compound: thalidomide): 2.97

B3: 46L_47S_49E_50I_52G_53F_54T_55C_67L_, Q9UKT9 (peptide)
chain: LSCEICGFTCTQKGNLLRHIKL
log2 fold change of degron read counts [1]: 3.05
log2 fold change of degron read counts [2]: 2.87
log2 fold change of degron read counts [3]: 1.94
log2 fold change of degron read counts (compound: thalidomide): 1.96

B4: 46L_47A_49E_50I_52G_53F_54T_55C_67L_, Q9UKT9 (peptide)
chain: LACEICGFTCTQKGNLLRHIKL
log2 fold change of degron read counts [1]: 3.48
log2 fold change of degron read counts [2]: 3.3
log2 fold change of degron read counts [3]: 1.55
log2 fold change of degron read counts (compound: thalidomide): 1.36

B5: 46L_47L_49E_50I_52G_53F_54T_55C_67L_, Q9UKT9 (peptide)
chain: LLCEICGFTCTQKGNLLRHIKL
log2 fold change of degron read counts [1]: 0.0109
log2 fold change of degron read counts [2]: -0.207
log2 fold change of degron read counts [3]: 1.27
log2 fold change of degron read counts (compound: thalidomide): 2.65

B6: 46L_47W_49E_50I_52G_53F_54T_55C_67L_, Q9UKT9 (peptide)
chain: LWCEICGFTCTQKGNLLRHIKL
log2 fold change of degron read counts [1]: 3.55
log2 fold change of degron read counts [2]: 3.79
log2 fold change of degron read counts [3]: 3.08
log2 fold change of degron read counts (compound: thalidomide): 1.83

B7: 46L_47Q_49E_50I_52G_53F_54T_55C_67L_, Q9UKT9 (peptide)
chain: LQCEICGFTCTQKGNLLRHIKL
log2 fold change of degron read counts [1]: 1.59
log2 fold change of degron read counts [2]: 2.54
log2 fold change of degron read counts [3]: 2.34
log2 fold change of degron read counts (compound: thalidomide): 3.65

B8: 46L_47T_49E_50I_52G_53F_54T_55C_67L_, Q9UKT9 (peptide)
chain: LTCEICGFTCTQKGNLLRHIKL
log2 fold change of degron read counts [1]: 1.29
log2 fold change of degron read counts [2]: 2.89
log2 fold change of degron read counts [3]: 2.18
log2 fold change of degron read counts (compound: thalidomide): 3.14

B9: 46L_47C_49E_50I_52G_53F_54T_55C_67L_, Q9UKT9 (peptide)
chain: LCCEICGFTCTQKGNLLRHIKL
log2 fold change of degron read counts [1]: 2.49
log2 fold change of degron read counts [2]: 2.78
log2 fold change of degron read counts [3]: 2.65
log2 fold change of degron read counts (compound: thalidomide): 2.98

B10: 46L_47G_49E_50I_52G_53F_54T_55C_67L_, Q9UKT9 (peptide)
chain: LGCEICGFTCTQKGNLLRHIKL
log2 fold change of degron read counts [1]: 2.28
log2 fold change of degron read counts [2]: 2.37
log2 fold change of degron read counts [3]: 0.519
log2 fold change of degron read counts (compound: thalidomide): 0.415

B11: 46L_47V_49E_50I_52G_53F_54T_55C_67L_, Q9UKT9 (peptide)
chain: LVCEICGFTCTQKGNLLRHIKL
log2 fold change of degron read counts [1]: 1.83
log2 fold change of degron read counts [2]: 2.47
log2 fold change of degron read counts [3]: 2.5
log2 fold change of degron read counts (compound: thalidomide): 3.21

B12: 46L_47Y_49E_50I_52G_53F_54T_55C_67L_, Q9UKT9 (peptide)
chain: LYCEICGFTCTQKGNLLRHIKL
log2 fold change of degron read counts [1]: 3.57
log2 fold change of degron read counts [2]: 3.51
log2 fold change of degron read counts [3]: 3.19
log2 fold change of degron read counts (compound: thalidomide): 2.25

B13: 46L_47D_49E_50I_52G_53F_54T_55C_67L_, Q9UKT9 (peptide)
chain: LDCEICGFTCTQKGNLLRHIKL
log2 fold change of degron read counts [1]: 0.0603
log2 fold change of degron read counts [2]: -0.828
log2 fold change of degron read counts [3]: -0.732
log2 fold change of degron read counts (compound: thalidomide): 0.278

B14: 46F_47E_49P_50I_52G_53R_54S_55F_67L_, Q9UKT9 (peptide)
chain: FECPICGRSFTQKGNLLRHIKL
log2 fold change of degron read counts [1]: -1.57
log2 fold change of degron read counts [2]: -1.84
log2 fold change of degron read counts [3]: 0.414
log2 fold change of degron read counts (compound: thalidomide): 1.14

B15: 46F_47F_49S_50V_52G_53H_54N_55F_67L_, Q9UKT9 (peptide)
chain: FFCSVCGHNFTQKGNLLRHIKL
log2 fold change of degron read counts [1]: -2.16
log2 fold change of degron read counts [2]: -2.66
log2 fold change of degron read counts [3]: -2.79
log2 fold change of degron read counts (compound: thalidomide): -2.23

B16: 46F_47C_49N_50Q_52G_53R_54R_55F_67L_, Q9UKT9 (peptide)
chain: FCCNQCGRRFTQKGNLLRHIKL
log2 fold change of degron read counts [1]: -2.5
log2 fold change of degron read counts [2]: -2.28
log2 fold change of degron read counts [3]: -2.09
log2 fold change of degron read counts (compound: thalidomide): -1.82

B17: 46L_47R_49E_50I_52G_53F_54N_55C_67L_, Q9UKT9 (peptide)
chain: LRCEICGFNCTQKGNLLRHIKL
log2 fold change of degron read counts [1]: -1.42
log2 fold change of degron read counts [2]: -1.56
log2 fold change of degron read counts [3]: -0.0516
log2 fold change of degron read counts (compound: thalidomide): 0.0396

B18: 46F_47G_49N_50Q_52G_53R_54I_55F_67L_, Q9UKT9 (peptide)
chain: FGCNQCGRIFTQKGNLLRHIKL
log2 fold change of degron read counts [1]: -1.52
log2 fold change of degron read counts [2]: -1.65
log2 fold change of degron read counts [3]: -1.94
log2 fold change of degron read counts (compound: thalidomide): -1.45

B19: 46F_47E_49N_50Q_52G_53R_54H_55F_67L_, Q9UKT9 (peptide)
chain: FECNQCGRHFTQKGNLLRHIKL
log2 fold change of degron read counts [1]: -2.89
log2 fold change of degron read counts [2]: -3.21
log2 fold change of degron read counts [3]: -3.78
log2 fold change of degron read counts (compound: thalidomide): -2.98

B20: 46F_47S_49N_50Q_52G_53R_54T_55F_67L_, Q9UKT9 (peptide)
chain: FSCNQCGRTFTQKGNLLRHIKL
log2 fold change of degron read counts [1]: -2.51
log2 fold change of degron read counts [2]: -2.59
log2 fold change of degron read counts [3]: -2.31
log2 fold change of degron read counts (compound: thalidomide): -2.34

B21: 46F_47H_49E_50I_52G_53R_54S_55F_67L_, Q9UKT9 (peptide)
chain: FHCEICGRSFTQKGNLLRHIKL
log2 fold change of degron read counts [1]: -1.49
log2 fold change of degron read counts [2]: -1.82
log2 fold change of degron read counts [3]: -0.909
log2 fold change of degron read counts (compound: thalidomide): -2.11

B22: 46F_47D_49P_50I_52G_53A_54L_55F_67L_, Q9UKT9 (peptide)
chain: FDCPICGALFTQKGNLLRHIKL
log2 fold change of degron read counts [1]: -0.924
log2 fold change of degron read counts [2]: -0.888
log2 fold change of degron read counts [3]: 1.62
log2 fold change of degron read counts (compound: thalidomide): 0.905

B23: 46L_47N_49E_50I_52G_53F_54T_55C_67L_, Q9UKT9 (peptide)
chain: LNCEICGFTCTQKGNLLRHIKL
log2 fold change of degron read counts [1]: 1.73
log2 fold change of degron read counts [2]: 0.624
log2 fold change of degron read counts [3]: -0.0341
log2 fold change of degron read counts (compound: thalidomide): 0.396

B24: 46L_47F_49E_50I_52G_53F_54T_55C_67L_, Q9UKT9 (peptide)
chain: LFCEICGFTCTQKGNLLRHIKL
log2 fold change of degron read counts [1]: 3.64
log2 fold change of degron read counts [2]: 3.67
log2 fold change of degron read counts [3]: 2.59
log2 fold change of degron read counts (compound: thalidomide): 2.56

B25: 46L_47H_49E_50I_52G_53F_54T_55C_67L_, Q9UKT9 (peptide)
chain: LHCEICGFTCTQKGNLLRHIKL
log2 fold change of degron read counts [1]: 2.89
log2 fold change of degron read counts [2]: 2.93
log2 fold change of degron read counts [3]: 2.43
log2 fold change of degron read counts (compound: thalidomide): 2.43

B26: 46F_47Q_49N_50Q_52G_53H_54N_55F_67L_, Q9UKT9 (peptide)
chain: FQCNQCGHNFTQKGNLLRHIKL
log2 fold change of degron read counts [1]: -2.53
log2 fold change of degron read counts [2]: -2.33
log2 fold change of degron read counts [3]: -2.93
log2 fold change of degron read counts (compound: thalidomide): -2.77

B27: 46F_47T_49E_50Q_52G_53A_54Y_55F_67L_, Q9UKT9 (peptide)
chain: FTCEQCGAYFTQKGNLLRHIKL
log2 fold change of degron read counts [1]: -2.34
log2 fold change of degron read counts [2]: -1.73
log2 fold change of degron read counts [3]: 0.185
log2 fold change of degron read counts (compound: thalidomide): -0.424

B28: 46F_47E_49E_50Q_52G_53A_54P_55F_67L_, Q9UKT9 (peptide)
chain: FECEQCGAPFTQKGNLLRHIKL
log2 fold change of degron read counts [1]: -1.7
log2 fold change of degron read counts [2]: -3.27
log2 fold change of degron read counts [3]: -1.9
log2 fold change of degron read counts (compound: thalidomide): -1.5
